According to PubChem BioAssay (EPA / NIEHS):
Values joined by “and” are separate entries in the source; they are usually repeats but may differ in a detail not shown here. Equal values may be shown once. Records with an inconclusive call do not appear. Active and inactive are the calls of the source. Rule for the calls: active = hit-call score of the fitted dose curve at least 0.9, where 1 is the maximum; inconclusive = response in the unintended direction; inactive = score below 0.9.

These compounds were tested against Nuclear receptor subfamily 1 group I member 2 (Homo sapiens) (UniProt O75469) (assay: NVS_NR_hPXR: NovaScreen (NVS) Nuclear Receptor Binding Assay for human Pregnane X Receptor (PXR) (AID 2283365);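 note: a drop in FRET signal versus DMSO baseline means the compound binds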).
Chain of Nuclear receptor subfamily 1 group I member 2 (Homo sapiens) (O75469 whole entry, looked up): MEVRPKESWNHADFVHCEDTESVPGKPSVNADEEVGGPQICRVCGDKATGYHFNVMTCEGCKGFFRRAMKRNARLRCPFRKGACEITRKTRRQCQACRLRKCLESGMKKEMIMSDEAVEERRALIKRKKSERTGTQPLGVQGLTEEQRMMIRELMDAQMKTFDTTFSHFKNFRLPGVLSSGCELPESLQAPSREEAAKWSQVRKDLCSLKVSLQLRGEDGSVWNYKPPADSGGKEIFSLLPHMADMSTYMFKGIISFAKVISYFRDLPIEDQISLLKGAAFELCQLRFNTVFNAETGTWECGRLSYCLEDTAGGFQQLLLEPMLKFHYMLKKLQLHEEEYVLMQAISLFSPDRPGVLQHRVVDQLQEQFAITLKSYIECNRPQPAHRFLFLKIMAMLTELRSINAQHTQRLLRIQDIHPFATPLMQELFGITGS
How it was run: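 TR-FRET signal read at 2 h in a cell-free human PXR binding format. DMSO served as negative control and baseline; activity scored as signal loss. Single-concentration duplicate screen (25 uM), then concentration-response follow-up.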

Row | SMILES | outcome | AC50
1 | CCCCCCCCCCCC(=O)O | inactive | –
2 | O=C1NS(=O)(=O)c2ccccc21 | inactive | –
3 | Cc1ccc(S(=O)(=O)O)cc1 | inactive | –
4 | CCCCCCCCCCCC | – | 2.03 µM (active)

These compounds were tested against guinea pig Sigma Receptor, Non-selective Binding, SIGMAR1 (gene 100135589) (UniProt Q60492) (assay: NVS_OR_gSIGMA_NonSelective: NovaScreen (NVS) Nuclear Receptor Binding Assay for guinea pig Sigma Receptor, Non-selective Binding (AID 2283367)).
Chain of guinea pig Sigma Receptor, Non-selective Binding, SIGMAR1 (gene 100135589) (Q60492 whole entry, looked up): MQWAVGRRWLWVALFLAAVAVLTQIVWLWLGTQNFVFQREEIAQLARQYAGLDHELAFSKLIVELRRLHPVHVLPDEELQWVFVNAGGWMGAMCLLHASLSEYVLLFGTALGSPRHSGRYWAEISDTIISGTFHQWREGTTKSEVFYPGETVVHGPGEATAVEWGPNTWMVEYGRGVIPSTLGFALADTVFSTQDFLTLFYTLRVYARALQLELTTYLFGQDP
How it was run: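 Guinea pig brain membranes, cell-free radioligand binding; read 1 h after dosing by filter-based scintillation counting. Loss of signal vs DMSO baseline taken as displacement. Primary screen single concentration 25 uM in duplicate; actives retested in concentration series.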

Row | SMILES | AC50 | outcome
5 | CC[N+](CC)(CC)Cc1ccccc1 | 15.5 µM (active) | –
6 | CN(C)c1ccc(C(=C2C=CC(=[N+](C)C)C=C2)c2ccccc2)cc1 | 9.34 µM (active) and 12.5 µM (active) | –
7 | CCCCCCCCCCCCCCCCCC[N+](C)(C)Cc1ccccc1 | 2.32 µM (active) | –
8 | CCN(CC)CC | – | inactive

What follows are compounds tested on guinea pig Dopamine Transporter (DAT), gene 100714898 (assay: NVS_TR_gDAT: NovaScreen (NVS) Transporter Assay for guinea pig Dopamine Transporter (DAT) (AID 2283369);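 note: active compounds lower bound radioligand signal relative to DMSO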).
How it was run: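 Cell-free striatal membrane prep (guinea pig), 2 h exposure, filtration + scintillation readout of radioligand binding. Single-point 25 uM duplicate; actives rerun singleton, top conc 50 uM.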

Row | SMILES | AC50 | outcome
9 | CC(C)(C)c1ccc(O)c(O)c1 | 45.5 µM (active) | –
10 | Clc1ccc(Nc2nnc(Cc3ccncc3)c3ccccc23)cc1 | 6.66 µM (active) | –
11 | C[C@]12CC[C@@H]3c4ccc(O)cc4CC[C@H]3[C@@H]1C[C@@H](O)[C@@H]2O | 3.04 µM (active) | –
12 | CCCCCc1ccc(O)cc1 | 10.5 µM (active) | –
13 | O=C(CCCN1CCC(O)(c2ccc(Cl)cc2)CC1)c1ccc(F)cc1 | 0.923 µM (active) | –
14 | CCC(C)c1ccccc1O (configuration not stated) | – | inactive
15 | COC1=CC(=O)C[C@@H](C)[C@]12Oc1c(Cl)c(OC)cc(OC)c1C2=O | 3.8 µM (active) | –
16 | CN(C)c1ccc(C(=C2C=CC(=[N+](C)C)C=C2)c2ccccc2)cc1 | 4.17 µM (active) and 3.93 µM (active) | –
17 | O=C(c1ccccc1)c1ccccc1 | – | inactive
